# Measurements reported in PubChem BioAssay.
# A number with no mark means an inactive call. For part of these data: Entries with a potency or affinity are not part of this list. Active and inactive are the calls of the source. Unless noted, the rule behind the calls is not given here.
# How the values were obtained:
# [1] = antimalarial activity against Dd2 strain (AID 2302;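 active = growth inhibition above 50% at the single 2 µM test dose, taken to imply half-maximal potency below 2 µM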;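 note: 0% = DMSO untreated growth and 100% = chloroquine plus artemisinin killed control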); conditions: P. falciparum Dd2 in RBCs, LDH growth readout, 72 h; at 2 µM; stronger effect = higher value
# [2] = HepG2 cytotoxicity, primary screen, cytotoxicity control for P. falciparum antimalarial project, cell-based, ATP luminescence (AID 2303;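 active = inhibition above 50%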;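 note: 0% = DMSO wells and 100% = digitonin-killed cells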); conditions: HepG2 viability, 24-48 h, at 10 µM, stronger effect = higher value
# [3] = target: L-lactate dehydrogenase (Plasmodium falciparum (isolate CDC / Honduras)) (UniProt Q27743); assay: PfLDH activity inhibition – cell lysate, 3D7 strain, counter-screen for P. falciparum growth inhibition project (AID 2304);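 note: 0% = vehicle and 100% = reference inhibitor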; conditions: P. falciparum 3D7 crude extract, LDH APAD/NBT absorbance; at 2 µM; stronger effect = higher value
# [4] = inhibition of 3D7 malaria parasite growth – strain 3D7 (AID 2306);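 note: 0% = DMSO wells and 100% = chloroquine plus artemisinin control wells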; conditions: P. falciparum 3D7 erythrocytic growth, LDH absorbance, 72 h; at 2 µM; stronger effect = higher value
# [5] = target: Calcium-dependent protein kinase 1 (Plasmodium falciparum (isolate 3D7)) (UniProt P62344); assay: PfCDPK1 kinase inhibitors, biochemical, TCAMS library (AID 1159585; cut-off not given, nearly all actives have IC50 up to about 0.98 µM;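 note: inhibitors leave more ATP so luminescence rises with inhibition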); conditions: recombinant PfCDPK1, Kinase-Glo ATP depletion luminescence
# [6] = target: Plasmodium falciparum protein kinase 6 (PK6, PF3D7_1337100) (UniProt Q8IDW1); assay: PfPK6 kinase inhibitors, biochemical, TCAMS library (AID 1159586); conditions: recombinant PfPK6, Kinase-Glo ATP depletion luminescence
# [7] = target: Protein kinase 7 (PK7), Plasmodium falciparum 3D7 (PF3D7_0213400) (UniProt Q7YTF7); assay: inhibition of Plasmodium PK7 catalytic activity – biochemical, TCAMS antimalarial set, Kinase-Glo luminescence (AID 1159587); conditions: recombinant PfPK7, Kinase-Glo ATP depletion luminescence
# [8] = target: Calcium-dependent protein kinase 4 (Plasmodium falciparum (isolate 3D7)) (UniProt Q8IBS5); assay: PfCDPK4 kinase inhibitors, biochemical, TCAMS library (AID 1159588; cut-off not given, nearly all actives have IC50 up to about 0.91 µM); conditions: recombinant PfCDPK4, Kinase-Glo ATP depletion luminescence
# Sequence of Calcium-dependent protein kinase 4 (Plasmodium falciparum (isolate 3D7)) (Q8IBS5 whole entry, looked up): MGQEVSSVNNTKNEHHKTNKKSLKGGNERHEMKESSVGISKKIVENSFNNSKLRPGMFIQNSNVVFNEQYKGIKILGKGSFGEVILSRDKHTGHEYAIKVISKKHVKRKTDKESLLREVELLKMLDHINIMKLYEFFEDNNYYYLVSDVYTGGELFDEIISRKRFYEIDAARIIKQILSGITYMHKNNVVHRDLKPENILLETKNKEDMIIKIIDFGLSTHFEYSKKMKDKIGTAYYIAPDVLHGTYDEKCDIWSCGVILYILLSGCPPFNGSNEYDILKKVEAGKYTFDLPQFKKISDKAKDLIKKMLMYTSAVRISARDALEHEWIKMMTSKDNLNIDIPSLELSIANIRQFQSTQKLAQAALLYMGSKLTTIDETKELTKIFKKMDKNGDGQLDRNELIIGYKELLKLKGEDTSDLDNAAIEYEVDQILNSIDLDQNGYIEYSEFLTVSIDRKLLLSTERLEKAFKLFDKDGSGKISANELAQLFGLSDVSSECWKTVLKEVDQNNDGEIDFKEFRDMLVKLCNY
# Sequence of Calcium-dependent protein kinase 1 (Plasmodium falciparum (isolate 3D7)) (P62344 whole entry, looked up): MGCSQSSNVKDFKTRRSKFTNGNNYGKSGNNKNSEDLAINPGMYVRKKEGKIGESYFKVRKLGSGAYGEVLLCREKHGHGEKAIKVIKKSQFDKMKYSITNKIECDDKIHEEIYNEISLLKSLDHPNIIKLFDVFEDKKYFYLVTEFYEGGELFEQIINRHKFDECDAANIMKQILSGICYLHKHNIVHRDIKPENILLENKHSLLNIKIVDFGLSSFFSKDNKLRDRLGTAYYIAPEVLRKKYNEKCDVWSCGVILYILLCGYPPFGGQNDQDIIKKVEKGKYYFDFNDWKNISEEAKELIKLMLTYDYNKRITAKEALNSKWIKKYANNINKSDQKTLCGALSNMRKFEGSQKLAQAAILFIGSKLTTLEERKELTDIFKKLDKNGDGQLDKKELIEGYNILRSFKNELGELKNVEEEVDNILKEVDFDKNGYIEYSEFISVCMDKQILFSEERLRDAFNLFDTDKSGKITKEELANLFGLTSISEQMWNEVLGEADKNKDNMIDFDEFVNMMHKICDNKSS
# Sequence of Protein kinase 7 (PK7), Plasmodium falciparum 3D7 (PF3D7_0213400) (Q7YTF7 1-343): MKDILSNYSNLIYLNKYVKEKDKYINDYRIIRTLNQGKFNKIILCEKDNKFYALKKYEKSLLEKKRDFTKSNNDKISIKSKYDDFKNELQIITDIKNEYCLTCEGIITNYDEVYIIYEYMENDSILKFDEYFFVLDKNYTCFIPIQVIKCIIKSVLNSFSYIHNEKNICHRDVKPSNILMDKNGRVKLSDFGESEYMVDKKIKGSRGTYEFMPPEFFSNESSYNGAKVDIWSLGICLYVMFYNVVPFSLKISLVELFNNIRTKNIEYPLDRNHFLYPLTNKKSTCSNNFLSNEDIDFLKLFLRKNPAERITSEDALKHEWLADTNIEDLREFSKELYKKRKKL
# Sequence of L-lactate dehydrogenase (Plasmodium falciparum (isolate CDC / Honduras)) (Q27743 whole entry, looked up): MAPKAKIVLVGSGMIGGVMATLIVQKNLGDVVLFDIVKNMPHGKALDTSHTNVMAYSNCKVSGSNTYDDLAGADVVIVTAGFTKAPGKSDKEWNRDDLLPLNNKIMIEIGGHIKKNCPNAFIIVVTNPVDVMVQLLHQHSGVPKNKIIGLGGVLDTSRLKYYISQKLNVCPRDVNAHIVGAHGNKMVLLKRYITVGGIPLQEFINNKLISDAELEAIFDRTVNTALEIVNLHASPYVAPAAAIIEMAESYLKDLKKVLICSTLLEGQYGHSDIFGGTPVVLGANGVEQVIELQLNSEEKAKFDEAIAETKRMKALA
# Sequence of Plasmodium falciparum protein kinase 6 (PK6, PF3D7_1337100) (Q8IDW1 1-305): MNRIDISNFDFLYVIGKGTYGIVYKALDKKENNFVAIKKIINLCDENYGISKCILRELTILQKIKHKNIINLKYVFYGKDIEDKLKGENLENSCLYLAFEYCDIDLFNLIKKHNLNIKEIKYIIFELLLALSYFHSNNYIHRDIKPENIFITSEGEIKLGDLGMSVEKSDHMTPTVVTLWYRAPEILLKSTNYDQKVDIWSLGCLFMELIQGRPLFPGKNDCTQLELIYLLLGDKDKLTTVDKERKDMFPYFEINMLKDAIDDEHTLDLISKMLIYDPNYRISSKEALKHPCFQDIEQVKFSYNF
SMILES,growth inhibition [1],inhibition [2],inhibition [3],growth inhibition [4],outcome [5],outcome [6],outcome [7],outcome [8]
COc1ccc2nccc([C@@H](O)CN3CCC(NC(=O)c4cc5c(F)cc(F)cc5[nH]4)CC3)c2c1,98% (active),33%,-1%,101% (active),inactive,inactive,inactive,inactive
CC(CN(C)C)C(=O)Nc1cccc(-c2ccc(-c3nc4ccc(F)cc4[nH]3)s2)c1 (stereo unspecified),99% (active),3%,-6%,100% (active),inactive,inactive,inactive,inactive
COc1ccc(CNCc2ccc(-c3ccc(-c4nc5ccc(F)cc5[nH]4)cc3)cc2)cc1,83% (active),70% (active),5%,99% (active),inactive,inactive,inactive,inactive
Cn1cnc(CCNC(=O)c2cccc(-c3csc(-c4nc5ccccc5[nH]4)c3)c2)c1,26%,33%,0%,101% (active),inactive,inactive,inactive,inactive
Cc1cc(NC(=O)c2ccc(S(=O)(=O)N(Cc3ccccc3)C(C)C)cc2)no1,67% (active),-6%,-1%,87% (active),inactive,inactive,inactive,inactive
CCOc1ccc(N2C(N)=NC(N)=NC2(C)C)cc1,-2%,10%,0%,95% (active),inactive,inactive,inactive,inactive
CCCNCc1ccc(-c2ccc(CN(CCOC)C(=O)c3cccc(C#N)c3)cc2)nc1,14%,-2%,-2%,84% (active),inactive,inactive,inactive,inactive
CC(CN(C)C)C(=O)Nc1cccc(-c2ccc(-c3nc4ccc(F)cc4[nH]3)cc2)c1 (stereo unspecified),100% (active),11%,-1%,101% (active),inactive,inactive,inactive,inactive
COc1ccc(Nc2nccc(NCCNC(=O)Nc3cc(C)ccc3C)n2)cc1,-3%,10%,2%,85% (active),inactive,inactive,inactive,inactive
Nc1nc(N)c2nc(C3CC=CCC3)c(N)nc2n1 (stereo unspecified),0%,67% (active),-5%,95% (active),inactive,inactive,inactive,inactive
COc1ccc(Nc2nc(C)cc(NC3CCCC3)n2)cc1,59% (active),34%,0%,98% (active),inactive,inactive,inactive,inactive
Cc1ccccc1-c1cc(=O)c2cc(NC(=O)c3cccs3)ccc2o1,95% (active),22%,-4%,96% (active),inactive,inactive,inactive,inactive
Cc1ccoc1C(=O)Nc1cccc(-c2cccc(-c3nc4ccccc4[nH]3)c2)c1,20%,43%,-2%,85% (active),inactive,inactive,inactive,inactive
O=C(Nc1nc2cc(S(=O)(=O)NCc3ccc(Cl)c(Cl)c3)ccc2n1CCCn1ccnc1)c1ccc(Cl)cc1,44%,-12%,4%,101% (active),inactive,inactive,inactive,inactive
Nc1nc(N)c2cc(N(Cc3ccccc3)Cc3ccccc3)ccc2n1,88% (active),69% (active),3%,99% (active),inactive,inactive,inactive,inactive
CCN(CC)CCN(Cc1ccc(-c2ccc(C#N)cc2)cc1)C(=O)Cn1c(CCc2cccc(F)c2F)nc(=O)c2ccccc21,46%,31%,-1%,100% (active),inactive,inactive,inactive,inactive
CCCC1N=C(N)N=C(N)N1c1cccc(C(F)(F)F)c1 (stereo unspecified),7%,22%,5%,95% (active),inactive,inactive,inactive,inactive
c1cc(CNCCN2CCNCC2)cc(-c2ccc(-c3nc4ccccc4[nH]3)cc2)c1,11%,3%,-3%,98% (active),inactive,inactive,inactive,inactive
Cc1sc(C)c(C(F)(F)F)c1CNCCCNc1cc(=O)c2ccccc2[nH]1,43%,-3%,-1%,96% (active),inactive,inactive,inactive,inactive
O=C(Cc1cnc[nH]1)Nc1cccc(-c2ccc(-c3nc4ccc(C(F)(F)F)cc4[nH]3)s2)c1,99% (active),5%,3%,101% (active),inactive,inactive,inactive,inactive
OCC1CCN(Cc2ccc(-c3ccc(-c4nc5ccc(F)cc5[nH]4)cc3)cc2)CC1,95% (active),17%,-1%,100% (active),inactive,inactive,inactive,inactive

SMILES,growth inhibition [1],inhibition [2],inhibition [3],growth inhibition [4],outcome [5],outcome [6],outcome [7],outcome [8]
O=C(Nc1ccc(Cl)c(Cl)c1)N[C@H]1CCN(CCCCCNC(=O)[C@@H]2C[C@H]2c2ccc(Cl)c(Cl)c2)C1,8%,42%,3%,93% (active),inactive,inactive,inactive,inactive
O=C(/C=C/c1ccc(C(F)(F)F)cc1)NCCCCCN1CCCN(C(=O)Nc2ccc(F)c(Cl)c2)CC1,33%,33%,0%,101% (active),inactive,inactive,inactive,inactive
COc1cc(NC(=O)Nc2ccnc3ccccc23)cc(OC)c1,34%,11%,-6%,98% (active),inactive,inactive,inactive,inactive
N=C(N)c1ccc(C(=O)Nc2cccc(C(=N)N)c2)cc1,82% (active),13%,-2%,88% (active),inactive,inactive,inactive,inactive
CCOc1c(Br)cc(Cl)cc1CNCCCNc1nc2ccccc2[nH]1,3%,27%,-2%,98% (active),inactive,inactive,inactive,inactive
C[C@@H]1CN(c2cccc3c2nc(-c2cncc(C#N)c2)n3CCNCc2ccccc2)C[C@H](C)O1,9%,-5%,5%,83% (active),inactive,inactive,inactive,inactive
CCOc1ccc(-c2noc(-c3c[nH]c4ccccc4c3=O)n2)cc1,93% (active),-7%,-3%,99% (active),inactive,inactive,inactive,inactive
O=C(NC1CCN(CCC[C@]2(c3ccc(Cl)c(Cl)c3)CCCN(C(=O)c3ccccc3)C2)CC1)c1ccc(Cl)cc1,4%,56% (active),-1%,95% (active),inactive,inactive,inactive,inactive
CCN(CC)C(=NCCCCCCN=C(/N=C(/N)Nc1ccc(C)cc1)N(CC)CC)/N=C(/N)Nc1ccc(C)cc1,98% (active),10%,-3%,97% (active),inactive,inactive,inactive,inactive
O=C(O)/C=C/c1cccc(F)c1F,1%,58% (active),-1%,96% (active),inactive,inactive,inactive,inactive
CN1CCN(c2cc(NC(=O)Nc3ccc(-c4ccncc4)c(Cl)c3)ccc2Br)CC1,99% (active),23%,2%,101% (active),inactive,inactive,inactive,inactive
CC(Cc1ccc(CNC(=O)NCc2ccc(CC(C)NCCc3cccc(Cl)c3)cc2)cc1)NCCc1cccc(Cl)c1 (stereo unspecified),44%,100% (active),-4%,100% (active),inactive,inactive,inactive,inactive
O=c1cc(N2CCNCC2)c(Cl)nn1Cc1ccc(NS(=O)(=O)c2ccc(Oc3ccccc3)cc2)cc1,-5%,3%,-6%,102% (active),inactive,inactive,inactive,inactive
OCCNc1nc(Nc2ccc(F)cc2)nc2ccccc12,73% (active),10%,3%,94% (active),inactive,inactive,inactive,inactive
Cc1cccc2[nH]c(-c3ccc(-c4ccc(CN5CCN(CCC#N)CC5)cc4)cc3)nc12,27%,48%,0%,91% (active),inactive,inactive,inactive,inactive
S=C(NCCc1ccccc1)Nc1ccc2ncsc2c1,3%,-20%,-3%,96% (active),inactive,inactive,inactive,inactive
CN(C)CCNC(=O)c1ccc2c(c1)ncn2-c1cc(OCc2ccccc2C(F)(F)F)c(C(N)=O)s1 (tested in a mixture with another compound),8%,-9%,1%,90% (active),inactive,inactive,inactive,inactive
Oc1ccc(CCNc2nc(NCc3ccccc3-c3ccc(C(F)(F)F)cc3)nc(N3CCNCC3)n2)cc1,53% (active),17%,8%,97% (active),inactive,inactive,inactive,inactive
O=C(Nc1ccc(F)c(C(F)(F)F)c1)NC1CCN(CCCCCNC(=O)[C@@H]2C[C@H]2c2ccc(Cl)c(Cl)c2)CC1,16%,96% (active),0%,100% (active),inactive,inactive,inactive,inactive
CCN(CCNc1nc(NCCc2cnc[nH]2)nc(N(CCC#N)Cc2ccccc2)n1)c1cccc(C)c1,92% (active),13%,-3%,101% (active),inactive,inactive,inactive,inactive
Cc1cccc2[nH]c(-c3ccc(-c4ccc(CNCc5ccc(CN)cc5)cc4)s3)nc12,85% (active),4%,-8%,101% (active),inactive,inactive,inactive,inactive
